# Laboratory results: PubChem BioAssay AID2235 (The Scripps Research Institute Molecular Screening Center, 2010)
# Screen size: about 320,000 compounds; about 2,800 (0.88%) were called active. The list comes from a sample in which actives are over-represented; it also holds similar structures and randomly drawn compounds. Unmarked numbers belong to inactive results.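 Rule for the calls: active = inhibition above the mean inhibition of all tested compounds plus 3 SD, computed separately for each screening campaign (cut at about 15% in these data); inactive = the rest.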
# Molecular target: Serine/threonine-protein phosphatase PP1-alpha catalytic subunit (Homo sapiens) (UniProt P62136)
# Sequence (P62136 whole entry, looked up): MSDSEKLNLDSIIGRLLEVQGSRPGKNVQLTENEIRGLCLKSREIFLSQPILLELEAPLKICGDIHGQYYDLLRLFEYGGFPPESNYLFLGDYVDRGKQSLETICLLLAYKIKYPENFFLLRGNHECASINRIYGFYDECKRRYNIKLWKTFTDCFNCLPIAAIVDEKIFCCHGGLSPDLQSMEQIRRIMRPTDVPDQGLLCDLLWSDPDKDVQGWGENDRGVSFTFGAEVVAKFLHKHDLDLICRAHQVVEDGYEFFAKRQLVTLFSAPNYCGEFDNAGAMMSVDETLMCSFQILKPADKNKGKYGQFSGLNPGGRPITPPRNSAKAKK
# Experiment: PP1-alpha phosphatase inhibitors, primary screen, counter-screen for PP5 inhibitor project, biochemical, fluorescence, OMFP substrate, single point (AID 2235)
# Details: purified PP1alpha, at 6.7 µM, hits give high values
row,Compound,inhibition
1,COc1ccc(/C=N/NC(=O)c2cc(-c3cccc(C)c3)nc3ccccc23)cc1O,-0.69%
2,O=S(=O)(c1cccc(-c2cn3ccccc3n2)c1)N1CCCC1,-0.43%
3,COc1ccccc1C(=O)NC(=O)COC(=O)C1CC1,-1.39%
4,Cc1nnc(NC(=O)/C=C/c2ccco2)s1,-3.35%
5,COc1ccc(CCN2C(=O)c3[nH]nc(-c4ccccc4O)c3C2c2ccc(C)cc2)cc1OC (stereo not given),6.53%
6,CCOc1ccc(-c2n[nH]c(=S)n2/N=C/c2cc3c(cc2[N+](=O)[O-])OCO3)cc1,1.23%
7,COc1ccc(C(=O)NC2(C(F)(F)F)NC(=O)N(CCCc3ccccc3)C2=O)c(OC)c1OC (stereo not given),1.31%
8,O=C1C(=O)N(CC2COc3ccccc3O2)c2ccccc21 (stereo not given),18.4% (active)
9,COc1ccc(S(=O)(=O)N(C)CC(=O)N2CCCC2)cc1Cl,-3.22%
10,O=C(Cc1cccc2ccccc12)NNC(=O)Nc1ccc(Cl)cc1,-1.41%
11,C=CCNC(=O)CSc1nc2scc(-c3ccco3)c2c(=O)n1CC=C,3.47%
12,O=C1CCCCN1CCCC(=O)N1CCCC(Nc2ccc(F)cc2)C1 (stereo not given),-8.73%
13,CCOc1cc(C2C(C(=O)c3ccco3)=C(O)C(=O)N2Cc2ccccc2)ccc1O (stereo not given),4.74%
14,Cc1cc(C)nc(-n2nc(C)cc2NC(=O)c2ccc(F)cc2F)n1,-0.61%
15,COCCCn1c(-c2cccs2)nc2nc3ccccc3nc21,-1.53%
16,O=S(=O)(c1ccc(F)cc1)n1ccc(-c2cnc(-c3ccccc3)s2)n1,5.23%
17,Cc1ccc(N2NC(=O)/C(=C/C=C/c3ccco3)C2=O)cc1C,1.04%
18,C#CCOCCOCCOCCNc1nc(N2CCN(C(=O)CCCCCCCCCCNC(=O)[C@H]([C@@H](C)CC)n3cc(CCCCN=C(N)N)nn3)CC2)nc(N2CCN(C(=O)CCCCCCCCCCNC(=O)[C@H](CO)n3cc(CCCSC)nn3)CC2)n1,53.8% (active)
19,Cn1c(=N)n(CC(O)c2cccs2)c2ccccc21 (stereo not given),2.31%
20,CN1C(=O)c2ccc(C(=O)Nc3ccc(Br)cn3)cc2C1=O,-4.13%
21,Cc1cc(C)nc(Nc2n[nH]c(-c3ccccc3N)n2)n1,0.04%
22,CCOc1ccc(NC(=O)CCNC(=O)c2ccc(Br)cc2)cc1,1.21%
23,COc1cnc(-c2ccccn2)nc1Oc1ccc(C(C)(C)C)cc1,57.9% (active)

row,Compound,inhibition
1,COc1ccc(C2=NN(C(=O)CSc3nnnn3C)C(c3ccco3)C2)cc1 (stereo not given),-2.47%
2,Cc1ccc2cc(CCNC(=O)c3ccc4c(c3)OCO4)c(=O)[nH]c2c1,0.9%
3,Cc1cccc2cc(CN(Cc3cccs3)C(=S)NCc3ccco3)c(=O)[nH]c12,16.9% (active)
4,COc1ccc(-c2nc3c(s2)CCc2onc(-c4ccc(Br)cc4)c2-3)cc1,-1.07%
5,CCOc1ccc(C)cc1S(=O)(=O)NC1CCCCCC1,0.47%
6,O=C(Nc1ccc2ccccc2c1)Nc1ccc2snnc2c1,13.3%
7,Cc1nc2c(C(=O)NCc3ccc4c(c3)OCO4)c[nH]n2c(=O)c1Cc1ccccc1F,42.6% (active)
8,CCc1sc(C(=O)N2CCN(CC(=O)Nc3cccc(F)c3)CC2)cc1C,-1.08%
9,CCOC(=O)N1CCN(S(=O)(=O)c2cc3c(cc2C)NC(=O)CO3)CC1,-2.81%
10,CCNC(=O)NC(=O)C(C)OC(=O)c1cc(S(=O)(=O)N2CCCCCC2)ccc1OC (stereo not given),1.67%
11,O=C(CSc1nc2ccccc2[nH]1)N/N=C/C=C\c1ccccc1[N+](=O)[O-],-2.41%
12,COCCNC(=O)Nc1ccc2nc(-c3ccco3)c(-c3ccco3)nc2c1,22.8% (active)
13,C=CCOC(=O)C1=C[C@@H](c2ccc3c(c2)OCO3)C[C@@H](OCCCCO)O1,5.48%
14,Cc1ccc(S(=O)(=O)N2[C@@H](c3cccc(Cl)c3)C(C(=O)O)=CC[C@H]2c2ccc(Cl)c(Cl)c2)cc1,21.6% (active)
15,NC1=NC(c2ccc([N+](=O)[O-])cc2)N(c2ccc(F)cc2)C(N)=N1 (stereo not given),1.43%
16,Cc1ccc2c(Cl)c(C(=O)Nc3nn[nH]n3)sc2c1,10.3%
17,COc1ccc(N2CCN(S(=O)(=O)c3ccc4c(c3)NC(=O)C(C)C(=O)N4)CC2)cc1 (stereo not given),-1.74%
18,c1ccc(-c2nccc(-c3ccc(-n4cnc5ccccc54)cc3)n2)nc1,44.6% (active)
19,CCCCN(CCCC)CCC(O)c1cc2c(Cl)cc(Cl)cc2c2cc(C(F)(F)F)ccc12 (stereo not given),17% (active)
20,O=C(/C=C/c1ccco1)Nc1cccc(-c2nc3ccccc3[nH]2)c1,-1.53%
21,COc1cccc(/C=N/NC(=O)c2[nH]nc3c2CCc2ccccc2-3)c1O,25% (active)
22,COc1cc(OC)c(/C=N/NC(=O)c2ccc([N+](=O)[O-])cc2)cc1Br,-0.65%
23,CCCCNCc1ccc(SC)cc1,-2.43%

row,Compound,inhibition
1,COc1ccc(NC(=O)CSc2nnc(-c3ccccc3F)n2C2CC2)cc1S(N)(=O)=O,-2.33%
2,O=C(CN1CCc2ccccc21)NC(c1ccccc1)c1ccccc1,17.5% (active)
3,O=C(Cn1cc(-c2nnnn2-c2ccc(Cl)cc2)c(=O)c2ccccc21)c1ccccc1,1.68%
4,C=CCOc1ccc(/C=C2\SC(=S)N(CCC(=O)O)C2=O)cc1,6.24%
5,COC(=O)/C(C#N)=C/c1occc1C,-1.37%
6,CCOc1ccc(N(CC(=O)Nc2cccc(OC)c2)S(C)(=O)=O)cc1,-2.47%
7,N#CC1=C(N)Oc2c(sc3ccccc23)C1c1ccco1 (stereo not given),15.7% (active)
8,O=C(CCN1C(=O)[C@@H]2Cc3ccccc3CN2C1=O)NCCc1ccccc1,-2.43%
9,Cc1cc(C)n(C(=O)c2ccc(S(=O)(=O)N3CCCC3)cc2)n1,2.03%
10,O=C(C1CCCO1)N1CCN(S(=O)(=O)c2ccc(Br)cc2)CC1 (stereo not given),0%
11,CCC(C)N(C(=O)CSc1nnnn1-c1ccccc1OC)C1CCS(=O)(=O)C1 (stereo not given),-1.76%
12,Cc1cnc(C(=O)N2CCCC(C(=O)c3ccc(C(F)(F)F)cc3)C2)cn1 (stereo not given),-4.22%
13,O=C(CCCN1C(=O)/C(=C/c2cccs2)SC1=S)Nc1ccc(O)cc1,-0.73%
14,Cc1ccc(NC(=S)Nc2ncccc2C)c(C)c1,-1.13%
15,Oc1c(C(c2ccccn2)N2CCOCC2)ccc2cccnc12 (stereo not given),78.5% (active)
16,CC(=O)Nc1ccc(C(=O)NNC(=O)CCCCC(=O)NNC(=O)c2ccc(NC(C)=O)cc2)cc1,-4.34%
17,CC(NCc1ccccc1OC1CCCC1)c1ccccc1 (stereo not given),-3.47%
18,COc1ccccc1NC(=O)CSc1nc2sc3c(c2c(=O)n1-c1ccccc1)CCN(C)C3,21.4% (active)
19,Cc1ccc(CSc2nc(-c3ccccc3)c(C#N)c(=O)[nH]2)cc1,14.2%
20,COc1ccc(/C=N/NC(=O)CNC(=O)c2ccc(S(=O)(=O)N3CCCC3)cc2)c(OC)c1,0.14%
21,O=C(OCC1OC(Oc2ccc(O)cc2)C(O)C(O)C1O)c1ccccc1 (stereo not given),-5.64%
22,CSc1ccc(/C=N\NC(=O)CC(=O)NC(C)C)cc1,-3.41%
23,O=C(Nc1ccc(S(=O)(=O)Nc2nccs2)cc1)c1cc(-c2ccncc2)nc2ccccc12,27.5% (active)

row,Compound,inhibition
1,Cc1cc(Nc2cccc(F)c2)n2ncnc2n1,-2.78%
2,Cc1ccc(-c2nn(-c3ccccc3)cc2/C=C2\SC(=S)N(CCCCCC(=O)O)C2=O)o1,23.8% (active)
3,Cc1ccc2nc(N(CCN(C)C)C(=O)C3=COCCO3)sc2c1,-4.21%
4,Cc1cc(N2C(=O)C(=O)/C(=C(/O)c3ccccc3)C2c2cccc(Br)c2)no1 (stereo not given),-4.18%
5,Cc1ccc(NC(=O)CSc2nnc(COc3ccccc3C)o2)cc1,-4.67%
6,CC(=O)N1CCCc2cc(S(=O)(=O)N3CCCC(C(=O)N4CCN(c5cccc(Cl)c5)CC4)C3)ccc21 (stereo not given),-0.49%
7,O=C(O)c1cc([N+](=O)[O-])c(Nc2cccc3ccccc23)c([N+](=O)[O-])c1,3.7%
8,CC1(C)O[C@@H]2[C@H](O1)[C@@H](COS(=O)(=O)O)O[C@H]2n1ccc(=O)[nH]c1=O,1.54%
9,COc1ccc(CN(C)C(=O)c2cc(-c3ccc(C)cc3C)nc3ccccc23)c(OC)c1OC,1.42%
10,Cc1nn(-c2ncc(C(F)(F)F)cc2Cl)c(=O)n1-c1ccccc1,-0.83%
11,C[N+](C)(C)CCOP(=O)([O-])OC[C@H](O)CO,-5.96%
12,O=S(=O)(NCCc1ccccn1)c1cc(Cl)cc(Cl)c1O,-3.07%
13,CC(=O)Nc1ccc(S(=O)(=O)NC(C)C(=O)OCC(=O)NC2CCCC2)cc1 (stereo not given),-2.23%
14,COc1ccc(CNC(=O)C(c2ccc(O)cc2)N(Cc2ccco2)C(=O)c2snc(C(N)=O)c2N)cc1 (stereo not given),4.97%
15,CS(=O)(=O)c1ccc2c(c1)SC1=NC(=O)/C(=C/c3ccco3)C(=N)N12,24.5% (active)
16,COC(=O)c1ccc(-n2cnc3ccccc32)nc1,1.21%
17,COC(=O)c1cc(NC(=O)C2C3C=CC(C3)C2C(=O)O)cc(C(=O)OC)c1 (stereo not given),2.03%
18,O=Cc1c(Cl)cccc1Cl,-3.41%
19,C=CCn1c(N)cc(=O)nc1SCC(=O)Nc1cccc2ccccc12,2.61%
20,Cc1cc2oc(=O)cc(CN3CCN(S(=O)(=O)c4cccs4)CC3)c2cc1C(C)C,-3.33%
21,CS(=O)(=O)C1=NN2C(=N)/C(=C\c3ccc(OCCOc4ccccc4)cc3)C(=O)N=C2S1,12.2%
